Values joined by “and” are separate entries in the source; they are usually repeats but may differ in a detail not shown here. Equal entries are not always repeated. Compounds without any hit were thinned out: in the full panel of roughly 83,000, 20% have a hit.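 96-well plates, one dose, 48 hours. Percent growth reported; active if below 10.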 Active and inactive are the calls of the source.

Among the test systems are NCI-H23 lung; NCI-H226 lung; NCI-H322M lung; HOP-62 NSCLC; NCI-H460 lung; HOP-92 NSCLC; NCI-H522 lung; A549/ATCC NSCLC; 786-0 renal; COLO 205 colon; DU-145 prostate; K-562 leukemia; MALME-3M melanoma; MDA-MB-231 breast; RXF 393 renal; SF-268 CNS; SF-295 CNS; SF-539 CNS; UACC-257 melanoma; M14 melanoma.
Experiment in all cases: NCI-60 one-dose screen, 48 h (100 = growth as untreated, 0 = no growth, -100 = all killed)
Common to all, as to conditions: 10 µM unless noted

For the molecule `Oc1ccccc1C=NCC1CCC(CN=Cc2ccccc2O)CC1` (stereo not given), the growth was 78.9% (inactive) in the assay with NCI-H23 lung; 101% (inactive) in the assay with NCI-H226 lung; 80.3% (inactive) in the assay with NCI-H322M lung; 94.5% (inactive) in the assay with HOP-62 NSCLC; 41.7% (inactive) with NCI-H460 lung; 104% (inactive) in the assay with HOP-92 NSCLC. In addition, the growth is 57.7% (inactive) in the assay with NCI-H522 lung; 92.2% (inactive) in the assay with A549/ATCC NSCLC; 108% (inactive) in the assay on 786-0 renal; 97.3% (inactive) in the assay on COLO 205 colon; 3.17% (active) with DU-145 prostate; 99.4% (inactive) in the assay on K-562 leukemia. For the same molecule, the growth in the assay with MALME-3M melanoma is 113% (inactive); in the assay on MDA-MB-231 breast, 101% (inactive); in the assay with RXF 393 renal it was 76.4% (inactive); with SF-268 CNS, 93.9% (inactive); in the assay with SF-295 CNS, 71.6% (inactive); in the assay on SF-539 CNS it was 100% (inactive). The figures for the growth in the assay with UACC-257 melanoma and with M14 melanoma were 102% (inactive) and 98.8% (inactive), respectively.

As to `COc1ccc(-c2cn[nH]c2-c2cc(OC)c(OC)c(OC)c2)cc1N`, the growth is 22.5% (inactive) and 28.3% (inactive) in the assay on NCI-H23 lung; 69.4% (inactive) and 50.2% (inactive) in the assay on NCI-H226 lung; 45.3% (inactive) and 36.2% (inactive) with NCI-H322M lung; 52.2% (inactive) and 35.6% (inactive) with HOP-62 NSCLC; 4.87% (active) and 8.68% (active) in the assay on NCI-H460 lung; 53.9% (inactive) and 22.5% (inactive) with HOP-92 NSCLC. Moreover, the growth in the assay on NCI-H522 lung is 0.102% (active) and 3.18% (active); in the assay on A549/ATCC NSCLC, 12.4% (inactive) and 23% (inactive); in the assay with 786-0 renal, 18.1% (inactive) and 25.6% (inactive); in the assay on COLO 205 colon, -55.7% (active) and -53.2% (active); in the assay with DU-145 prostate, 13.8% (inactive) and 3.66% (active); with K-562 leukemia it was 11% (inactive) and 11.5% (inactive). Also, the growth in the assay with MALME-3M melanoma is 78.7% (inactive) and 44.3% (inactive); with MDA-MB-231 breast, 22.9% (inactive) and 14.6% (inactive); in the assay with RXF 393 renal it was 19.3% (inactive); with SF-268 CNS it was 26.5% (inactive) and 48.8% (inactive); in the assay with SF-295 CNS it was 3.28% (active) and 17.5% (inactive); in the assay on SF-539 CNS, 1.73% (active) and -4.41% (active). Besides, the growth in the assay on UACC-257 melanoma was 66.7% (inactive); in the assay with M14 melanoma, 10.5% (inactive) and 15% (inactive).

For the molecule `CCCCCN(CCCCC)CC(O)c1cc2c(c3ccccc13)CCCC2` (stereo not given), the growth with NCI-H23 lung is 31.5% (inactive) and 40.8% (inactive); with NCI-H226 lung, 69.8% (inactive) and 53.2% (inactive); in the assay on NCI-H322M lung it was 71.3% (inactive) and 38.5% (inactive); in the assay on HOP-62 NSCLC, 36.2% (inactive) and 75.6% (inactive); in the assay with NCI-H460 lung, 38.7% (inactive) and 25.8% (inactive); with HOP-92 NSCLC, -14.4% (active). For the same molecule, the growth was 53% (inactive) and 50.1% (inactive) in the assay on NCI-H522 lung; 71.1% (inactive) and 59.9% (inactive) in the assay on A549/ATCC NSCLC; 39.1% (inactive) and 27.2% (inactive) in the assay with 786-0 renal; 40.7% (inactive) in the assay on COLO 205 colon; 75.5% (inactive) and 80.2% (inactive) in the assay with DU-145 prostate; 23.5% (inactive) and 24.7% (inactive) with K-562 leukemia. The growth was 65.4% (inactive) and 74.3% (inactive) in the assay on MALME-3M melanoma; 8.63% (active) and 59.1% (inactive) in the assay on MDA-MB-231 breast; 26% (inactive) and 87.5% (inactive) in the assay with RXF 393 renal; 86.7% (inactive) and 80% (inactive) with SF-268 CNS; 55.5% (inactive) in the assay on SF-295 CNS; 68.8% (inactive) and 52% (inactive) in the assay with SF-539 CNS. In addition, the growth in the assay on UACC-257 melanoma is 71.9% (inactive) and 71.5% (inactive); in the assay with M14 melanoma it was 76.8% (inactive) and 72.4% (inactive).

As for `CN1CCN(c2ccc3nc(-c4c(N)c5c(F)cccc5[nH]c4=O)[nH]c3c2)CC1`, the growth is 27.9% (inactive) and 34.1% (inactive) in the assay on NCI-H23 lung; 54.8% (inactive) and 71.3% (inactive) in the assay on NCI-H226 lung; 52.4% (inactive) and 61.6% (inactive) with NCI-H322M lung; 23.4% (inactive) and 24.6% (inactive) in the assay with HOP-62 NSCLC; 6.56% (active) and 7.99% (active) with NCI-H460 lung; 43.9% (inactive) and 44.5% (inactive) in the assay with HOP-92 NSCLC. Moreover, the growth is 18.5% (inactive) and 53.8% (inactive) in the assay with NCI-H522 lung; 12.9% (inactive) and 22.3% (inactive) in the assay on A549/ATCC NSCLC; 38.1% (inactive) and 24.8% (inactive) in the assay with 786-0 renal; 5.09% (active) and 26.8% (inactive) with COLO 205 colon; 33.5% (inactive) and 29.3% (inactive) in the assay with DU-145 prostate; -26.6% (active) and -24.4% (active) in the assay with K-562 leukemia. The growth in the assay with MALME-3M melanoma was 7.87% (active) and -13.5% (active); with MDA-MB-231 breast, 42.4% (inactive) and 52.5% (inactive); in the assay with RXF 393 renal, -1.36% (active) and 26.3% (inactive); in the assay with SF-268 CNS, 44.7% (inactive) and 48.9% (inactive); in the assay on SF-295 CNS, 56.6% (inactive) and 71.6% (inactive); in the assay with SF-539 CNS, 6.28% (active) and 11.5% (inactive). In addition, the growth in the assay on UACC-257 melanoma was -59.4% (active) and -18.1% (active); with M14 melanoma, -25.3% (active) and 2.34% (active).

As to `Clc1nc(Oc2ccccc2)nc(-c2cn(-c3ccccc3)c3ccccc23)n1`, the growth is 14.5% (inactive) in the assay on NCI-H23 lung; 80.2% (inactive) in the assay with NCI-H226 lung; 93.5% (inactive) in the assay on NCI-H322M lung; 101% (inactive) with HOP-62 NSCLC; 97.2% (inactive) in the assay with NCI-H460 lung; -40.8% (active) in the assay with HOP-92 NSCLC. Besides, the growth is 111% (inactive) with NCI-H522 lung; 102% (inactive) in the assay with A549/ATCC NSCLC; 101% (inactive) with 786-0 renal; 98.1% (inactive) with COLO 205 colon; 76.7% (inactive) with DU-145 prostate; 36.9% (inactive) in the assay with K-562 leukemia. Further, the growth is 85.7% (inactive) in the assay on MALME-3M melanoma; 40% (inactive) with MDA-MB-231 breast; 42.9% (inactive) in the assay with RXF 393 renal; 28.3% (inactive) with SF-268 CNS; 86.2% (inactive) in the assay on SF-295 CNS; 91.1% (inactive) with SF-539 CNS. The growth with UACC-257 melanoma is 93.6% (inactive); in the assay on M14 melanoma it was 71.1% (inactive).

In the case of `COc1ccccc1/C=N\N=C(N/N=C/c1ccccc1OC)N/N=C/c1ccccc1OC`, the growth with NCI-H23 lung is 58% (inactive) and 27.5% (inactive); in the assay with NCI-H226 lung, 85.7% (inactive) and 46.5% (inactive); in the assay with NCI-H322M lung, 56.5% (inactive) and 15.1% (inactive); in the assay on HOP-62 NSCLC, 74.8% (inactive) and 26.9% (inactive); with NCI-H460 lung, 46.3% (inactive) and 12.8% (inactive); with HOP-92 NSCLC, 68.2% (inactive) and 15.3% (inactive). In addition, the growth with NCI-H522 lung was 38.6% (inactive) and 17.3% (inactive); with A549/ATCC NSCLC, 61.1% (inactive) and 27.1% (inactive); in the assay on 786-0 renal, 74.4% (inactive) and 35.8% (inactive); in the assay on COLO 205 colon, 75.6% (inactive) and 34.6% (inactive); in the assay with DU-145 prostate, 71.5% (inactive) and 53.4% (inactive); in the assay on K-562 leukemia it was 34.1% (inactive) and 11.4% (inactive). For the same molecule, the growth with MALME-3M melanoma was 52.1% (inactive); in the assay with MDA-MB-231 breast it was 73.8% (inactive) and 51.3% (inactive); in the assay on RXF 393 renal it was 94.5% (inactive) and 60.1% (inactive); in the assay with SF-268 CNS, 63.6% (inactive) and 25.6% (inactive); with SF-295 CNS, 52.1% (inactive); in the assay on SF-539 CNS, 83.7% (inactive) and 42.1% (inactive). For the same molecule, the growth in the assay on UACC-257 melanoma was 90.9% (inactive) and 31% (inactive); in the assay on M14 melanoma, 59.9% (inactive) and 26.6% (inactive).

As for `CCOC(=O)c1c(C)oc(C)c(C(=O)OCC)c1=O`, the growth with NCI-H23 lung is 91.8% (inactive) and 96% (inactive); in the assay with NCI-H226 lung, 95.9% (inactive) and 104% (inactive); in the assay with NCI-H322M lung, 99.7% (inactive) and 107% (inactive); in the assay on HOP-62 NSCLC it was 99.9% (inactive) and 96.7% (inactive); in the assay with NCI-H460 lung, 108% (inactive) and 104% (inactive); with HOP-92 NSCLC it was 98.3% (inactive) and 73.8% (inactive). Besides, the growth is 109% (inactive) and 94.9% (inactive) in the assay with NCI-H522 lung; 104% (inactive) and 106% (inactive) in the assay on A549/ATCC NSCLC; 98.8% (inactive) and 104% (inactive) in the assay on 786-0 renal; 117% (inactive) in the assay on COLO 205 colon; 118% (inactive) and 110% (inactive) in the assay on DU-145 prostate; 102% (inactive) and 87% (inactive) in the assay on K-562 leukemia. Besides, the growth is 133% (inactive) and 100% (inactive) in the assay with MALME-3M melanoma; 109% (inactive) and 108% (inactive) in the assay on MDA-MB-231 breast; 104% (inactive) and 117% (inactive) with RXF 393 renal; 102% (inactive) and 104% (inactive) in the assay on SF-268 CNS; 133% (inactive) and 105% (inactive) in the assay on SF-295 CNS; 102% (inactive) and 92.8% (inactive) in the assay with SF-539 CNS. The growth was 102% (inactive) and 107% (inactive) in the assay with UACC-257 melanoma; 98.8% (inactive) in the assay with M14 melanoma.

As for `CN1CCN(C2CCN(C(=O)Nc3cc(Oc4ccc(NC(=O)C5(C(=O)Nc6ccc(F)cc6)CC5)c(F)c4)ccn3)CC2)CC1`, the growth in the assay with NCI-H23 lung is -44.6% (active) and 73.4% (inactive); in the assay with NCI-H226 lung it was -4.95% (active) and 76.4% (inactive); with NCI-H322M lung it was -27.6% (active) and 94% (inactive); in the assay on HOP-62 NSCLC, -68.7% (active) and 110% (inactive); in the assay with NCI-H460 lung it was -50.4% (active) and 77.2% (inactive); with HOP-92 NSCLC it was -43.2% (active) and 68.1% (inactive). In addition, the growth was -66.2% (active) and 80.8% (inactive) in the assay on NCI-H522 lung; -13.9% (active) and 90.3% (inactive) in the assay with A549/ATCC NSCLC; -72.9% (active) and 110% (inactive) in the assay on 786-0 renal; -78.3% (active) and 85.6% (inactive) in the assay with COLO 205 colon; 8.48% (active) and 69.1% (inactive) in the assay with DU-145 prostate; 0.176% (active) and 37.1% (inactive) with K-562 leukemia. The growth was -86.6% (active) and 60.2% (inactive) in the assay with MALME-3M melanoma; -65.7% (active) and 68.3% (inactive) with MDA-MB-231 breast; -91.7% (active) and 86.4% (inactive) with RXF 393 renal; -22.5% (active) and 90.8% (inactive) in the assay with SF-268 CNS; -87.8% (active) and 50.8% (inactive) in the assay on SF-295 CNS; -96.4% (active) and 58.7% (inactive) in the assay on SF-539 CNS. Also, the growth with UACC-257 melanoma was -91.6% (active) and 95.8% (inactive); in the assay on M14 melanoma it was -77.3% (active) and 57% (inactive).

For the origin of these results see PubChem BioAssay (NCI).
